From PubChem BioAssay
Several values for one entry are separate records, joined by “and”; a condition that tells them apart may be missing. Identical values can stand only once. More than one record can exist for a structure, and the calls need not agree. Activity calls are given as the source filed them.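 Rule for the calls, unless noted: active = compounds whose cell count with miR-34 switched on is under 0.7 times the count with it off; inactive = the rest.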

Tests used:
[1] = liver-stage malaria parasite growth inhibition, primary screen, cell-based, HepG2, luciferase luminescence, HepG2 viability (AID 624349; in the data active = parasite load remaining mostly below about 12%, no sharp cut-off; inactive = mostly above about 10%;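 note: 100% = mean of DMSO negative control wells on the same plate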); conditions: P. berghei liver stage in HepG2, luciferase luminescence, concentration not given here; parasite load remaining: stronger effect = lower value; viability: measured here: HepG2 viability without parasites
[2] = sensitizers of A549 cells to miR-34 induction, primary screen, imaging, A549 dox-inducible miR-34, nuclei and caspase counts (AID 1347080); conditions: A549 miR-34 inducible, Hoechst nuclei count, 48 h
[3] = survival rescue of mitochondrial mutant cells in low glucose, primary screen, MELAS cybrids, Rieske KO mouse fibroblasts, CellTiter-Glo (AID 1508586;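 active = mean z-score across replicates of 1.96 or higher in either the MELAS or the Rieske mutant cell line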;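 note: z relative to plate mean and SD of compound and empty wells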)
[4] = viability rescue of complex I mutant cybrids, primary screen, cell-based, galactose medium, ATP luminescence (AID 1645843;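 active = z-score of at least 1.8 in each of two replicates, scored against plate mean and spread of sample wells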;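 note: positive z means more ATP and so rescue of galactose-driven cybrid death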); conditions: complex I mutant cybrid cells, 72 h, stronger effect = higher value
[5] = hESC survival regulators, cell-based (AID 493140; call rule not given here;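 note: cells exposed to compounds for four days before counting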); conditions: human embryonic stem cell survival screen; stronger effect = higher value
[6] = stronger effect = lower value, cell number ratio, induced over uninduced
[7] = measured here: relative caspase fold change +Dox/-Dox
[8] = measured here: total cells with miR-34 induction, stronger effect = lower value
[9] = measured here: total cells without miR-34 induction
[10] = MELAS cybrid survival, CellTiter-Glo 48 h, stronger effect = higher value
[11] = Rieske KO mouse fibroblast survival, CellTiter-Glo 72 h

SMILES | parasite load remaining [1] | viability [1] | fold change [2, 6] | fold change [2, 7] | cell count [2, 8] | cell count [2, 9] | z-score [3, 10] | z-score [3, 11] | z-score [4] | survival [5]
CCC(=O)OC(OP(=O)(CCCCc1ccccc1)CC(=O)N1C[C@H](C2CCCCC2)C[C@H]1C(=O)O)C(C)C (stereo partly specified) | 49.8% (inactive) | 108% | 0.948 (inactive) | 2.49 | 10100 | 10700 | 0.354 (inactive) and -0.69 (inactive) | -0.176 and -1.17 | 0.59 (inactive) | –
CC[C@H]1OC(=O)[C@H](C)[C@@H](O[C@H]2C[C@@](C)(OC)[C@@H](O)[C@H](C)O2)[C@H](C)[C@@H](O[C@@H]2O[C@H](C)C[C@H](N(C)C)[C@H]2O)[C@](C)(O)C[C@@H](C)/C(=N/OCOCCOC)[C@H](C)[C@@H](O)[C@]1(C)O | 72.6% (inactive) | 69.5% | 0.917 (inactive) | 1.04 | 9160 | 9990 | -0.295 (inactive) | -0.333 | 0.145 (inactive) | –
CC(C)C[C@H](NC(=O)[C@@H](COC(C)(C)C)NC(=O)[C@H](Cc1ccc(O)cc1)NC(=O)[C@H](CO)NC(=O)[C@H](Cc1c[nH]c2ccccc12)NC(=O)[C@H](Cc1cnc[nH]1)NC(=O)[C@@H]1CCC(=O)N1)C(=O)N[C@@H](CCCN=C(N)N)C(=O)N1CCC[C@H]1C(=O)NNC(N)=O | 53.9% (inactive) | 102% | 0.891 (inactive) | 1.53 | 10600 | 11900 | -0.533 (inactive) | -0.444 | 0.71 (inactive) | –
CO[C@H]1[C@@H]([C@@]2(C)O[C@@H]2CC=C(C)C)[C@]2(CC[C@H]1OC(=O)/C=C/C=C/C=C/C=C/C(=O)O)CO2 | 21% (inactive) | 104% | 0.953 (inactive) | 1.44 | 6670 | 7000 | 0.116 (inactive) | -0.135 | -0.585 (inactive) | –
CC(C)C[C@@H](NC(=O)[C@H](Cc1ccccc1)NC(=O)c1cnccn1)B(O)O | -0.325% (inactive) | 1% | 1.12 (inactive) | 1.54 | 1190 | 1060 | -1.11 (inactive) | 0.911 | -2.25 (inactive) | –
CC[C@@H]1OC(=O)C[C@H](O)[C@@H](C)[C@@H](O[C@@H]2O[C@H](C)[C@@H](O[C@H]3C[C@@](C)(O)[C@@H](O)[C@H](C)O3)[C@H](N(C)C)[C@H]2O)[C@@H](C=O)C[C@@H](C)C(=O)/C=C/C(C)=C\[C@@H]1CO[C@H]1O[C@@H](C)[C@H](O)[C@H](OC)[C@@H]1OC | 27.3% (inactive) | 67% | 0.839 (inactive) | 1.48 | 9360 | 11200 | 0.258 (inactive) | -0.691 | 0.54 (inactive) | –
Cc1c(N)nc([C@H](CC(N)=O)NC[C@H](N)C(N)=O)nc1C(=O)N[C@@H](C(=O)N[C@H](C)[C@@H](O)[C@H](C)C(=O)N[C@@H](C(=O)NCCc1nc(-c2ncc(C(=O)NCCC[S+](C)C)s2)cs1)[C@@H](C)O)[C@@H](O[C@@H]1O[C@@H](CO)[C@@H](O)[C@H](O)[C@@H]1O[C@@H]1O[C@H](CO)[C@@H](O)[C@@H](OC(N)=O)[C@@H]1O)c1cnc[nH]1 | 89.5% (inactive) | 111% | 0.865 (inactive) | 1.1 | 4410 | 5100 | -1.31 (inactive) | -1.18 | -1.23 (inactive) | –
CC(C)C[C@H]1C(=O)N2CCC[C@H]2[C@]2(O)O[C@](NC(=O)[C@@H]3C=C4c5cccc6[nH]c(Br)c(c56)CC4N(C)C3)(C(C)C)C(=O)N12 (stereo partly specified) | 20.7% (inactive) and 22.3% (inactive) | 50% and 138% | 0.897 (inactive) and 0.925 (inactive) | 1.56 and 1.14 | 7190 and 8820 | 8020 and 9530 | -0.909 (inactive) | 0.597 | 0.045 (inactive) | –
CC1=C(CC(=O)O)c2cc(F)ccc2/C1=C/c1ccc(S(C)=O)cc1 (stereo unspecified) | 88.6% (inactive) and 52.4% (inactive) | 91.8% and 138% | 0.93 (inactive) | 1.38 | 9820 | 10600 | -0.379 (inactive) | -0.389 | 0.615 (inactive) | 19.2 (inactive)
CO[C@@H]1[C@@H](OC(N)=O)[C@H](O)[C@H](Oc2ccc3c(O)c(NC(=O)c4ccc(O)c(CC=C(C)C)c4)c(=O)oc3c2C)OC1(C)C | 81.2% (inactive) | 108% | 0.831 (inactive) | 1.55 | 9200 | 11100 | 0.157 (inactive) | 0.871 | 1.12 (inactive) | –
COC(=O)c1ccc(=O)c2nc3/c(=C/O)c(O)cc(=O)c3[nH]c12 | 91.5% (inactive) | 96.5% | 0.984 (inactive) | 1.28 | 3340 | 3400 | 0.379 (inactive) | -0.491 | -0.55 (inactive) | –
CC1/C=C/C=C/CC/C=C/C=C/C=C/C=C/C(O[C@@H]2O[C@H](C)[C@@H](O)[C@H](N)[C@@H]2O)CC(O)C(C(=O)O)C(O)CC(=O)CC(O)C(O)CCC(O)CC(O)CC(O)CC(=O)OC(C)C(C)C1O (stereo partly specified) | 90.8% (inactive) and 24.4% (inactive) | 111% and 90.5% | 0.86 (inactive) and 0.844 (inactive) | 1.56 and 1.28 | 9420 and 8760 | 11000 and 10400 | 2.26 (active) and 0.353 (inactive) | 0.0499 and 0.288 | 0.5 (inactive) | –
C=C1CC[C@H](O)C/C1=C/C=C1\CCC[C@]2(C)[C@@H]([C@H](C)CCCC(C)(C)O)CC[C@@H]12 | 63.8% (inactive) | 110% | 1.02 (inactive) and 0.856 (inactive) | 1.06 and 1.42 | 6030 and 8450 | 5930 and 9870 | 0.872 (inactive) | 0.441 | -1.75 (inactive) | 84.6 (inactive)
N.N.O=C(O)CO.[Pt] | 50.4% (inactive) | 108% | 0.961 (inactive) | 1.22 | 10100 | 10500 | -0.923 (inactive) | -1.2 | 0.195 (inactive) | –
O[C@H]1[C@H](O)[C@@H](O)[C@@H]2O[C@@H]2[C@@H]1O | 29.7% (inactive) | 72% | 0.828 (inactive) | 1.47 | 9740 | 11800 | 0.534 (inactive) | 0.1 | 0.2 (inactive) | –
CO/N=C(\C(=O)N[C@@H]1C(=O)N2C(C(=O)[O-])=C(C[N+]3(C)CCCC3)CS[C@H]12)c1csc(N)n1 | 37.1% (inactive) | 100% | 0.872 (inactive) | 1.15 | 9480 | 10900 | -0.344 (inactive) | 0.0422 | 0.485 (inactive) | –
